This is part of a sample that, as a whole, favours compounds with a hit. Of some 79,000 tested, about 15% had one in any assay. Unmarked numbers belong to inactive results. Calls of active or inactive are those of the source. Cut-off read from the data, not from the text of the source: active = growth inhibition above about 70%; inactive = the rest.

A short description of one assay: NCI Yeast Anticancer Drug Screen. Data for the rad52 strain (AID 147).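 Note: 0% = growth of vehicle-treated control cultures.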 As to conditions: S. cerevisiae rad52 mutant growth inhibition; at 1.2 µM; hits give high values. In a few lines:
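Growth of repair-deficient yeast cells was compared between compound-treated and vehicle-treated cultures to give percent inhibition.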
Take `CS(=O)(=O)SCc1ccc([N+](=O)[O-])cc1`: the growth inhibition was 7%.
`Cc1csc(=S)n1OC(=O)NC1CCCCC1`: the growth inhibition was -54%.
With `CCOc1ccc(NC(=O)C2=C(C)NC(C)=C(C(=O)Nc3ccc(OCC)cc3)C2c2cccc([N+](=O)[O-])c2)cc1`, the growth inhibition was -2%.
Turning to `CC(C)(C)N=C(NO)c1ccccc1`, the growth inhibition is 0%.
The same measure, in the same setting: the figure for `CCCCC/C(=C(\C#N)C(=O)OCC)c1ccccc1` is -2%; for `O=C(NCCCl)Sc1ccc(Cl)cc1` it is 3%; for `O=C1Nc2ccc(Br)cc2C1=Nc1ccc2c(c1)OCO2` it is 10%.
Still for that read-out and setting: the figure for `CCC(C)OC(=O)Nc1ccc(C)c(NC(=O)OC(C)CC)c1` (stereo not drawn) is -1%.
In the case of `O=C(O)c1cc2ccc(Cl)cc2c(O)c1C1=CCCCC1`, the growth inhibition was 6%.
Still for that read-out and setting: the figure for `CN(C)Cc1cc(N=Nc2ccc(Cl)cc2)ccc1OC(=O)c1ccccc1` is 1%; for `CN1CCN(C(=O)/C=C/C(=O)c2ccccc2)CC1` it is 4%.
Same read-out and setting: the figure for `CCCC/C=C/C(C)(C(=O)OCC)C(=O)OCC` is -5%; for `Cc1nc(-c2cc3cc([N+](=O)[O-])ccc3oc2=O)cs1` it is 13%; for `Cc1nc2ccccc2nc1NNc1ccccc1` it is -5%.
For the molecule `CN(C)[C@@H]1C(=O)C(C(N)=O)=C(O)[C@@]2(O)C(=O)C3=C(O)c4c(O)cccc4C[C@H]3C[C@@H]12`, the growth inhibition was -5%.
On the same count and under the same terms, the figure for `COc1ccc(NC(=O)CC2SC(=Nc3ccccc3C)NC2=O)c([N+](=O)[O-])c1` (stereo not drawn) is 0%; for `COc1cc(O)c2c(c1O)C(=O)c1cc(C)ncc1C2=O` it is 9%.
For the molecule `CSc1nnc(SC)nn1`, the growth inhibition is 1%.
On the same count and under the same terms, the figure for `COc1cc(/C=C2\CCC/C(=C\c3ccc(O)c(OC)c3)C2=O)ccc1O` is -6%; for `CN(C)CCNC(=O)c1cccc2cc([N+](=O)[O-])ccc12` it is 14%.
`CCC(C)(C)c1ccc(Oc2cccc(C(=O)O)c2)cc1`: the growth inhibition was -2%.
On to `CCCCCCSc1ncnc2[nH]ncc12`, for which the growth inhibition is -2%.
On to `CC(=O)Nc1ccc(/C=C/[N+](=O)[O-])cc1`, for which the growth inhibition is 19%.
For the molecule `CCOC(=O)c1[nH]n(-c2ccccc2)c(=O)c1C=NC(=S)C(N)=S`, the growth inhibition was 24%.
In the case of `CCCC(O)C1CC(C(C)C)CCC1C` (stereo not drawn), the growth inhibition is 0%.
With `O=[n+]1c2ccccc2n([O-])c2cc(Br)ccc21`, the growth inhibition is 94% (active).
Take `CN(C)CCNC(=O)c1cccc2c1Oc1c(cccc1[N+](=O)[O-])O2`: the growth inhibition was -20%.
As for `Nc1ncc(-c2ccc(Br)cc2)s1`, the growth inhibition is 20%.
In the case of `Cc1cc2cc3cc(C)c(N)cc3nc2cc1N`, the growth inhibition was -6%.
`CC12C(=O)OC(=O)C(c3ccccc31)c1ccccc12`: the growth inhibition was -8%.
With `c1ccc2c(OCC3CO3)cccc2c1` (stereo not drawn), the growth inhibition was 3%.
Take `CCOC(=N)c1ccc(O)c(OC)c1`: the growth inhibition was -1%.
With `Nc1cc(N)c(N=Nc2cccc3c(S(=O)(=O)O)cccc23)cc1N=Nc1cc([N+](=O)[O-])ccc1O`, the growth inhibition is 32%.
Turning to `COC(=O)Oc1cc(Cl)c(Cl)cc1Cl`, the growth inhibition was 0%.
On the same count and under the same terms, the figure for `O=C(O)C1CC(c2ccccc2)=NN1c1ccccc1` (stereo not drawn) is -28%.
Regarding `COc1cc([C@@H]2c3cc4c(cc3[C@@H](Nc3ccc(NC(=O)c5cc([N+](=O)[O-])cn5C)cc3)[C@H]3COC(=O)[C@H]23)OCO4)cc(OC)c1O`, the growth inhibition is 25%.
`O=C(O)c1ccccc1/C=N/N=C1c2ccccc2-c2ccccc21`: the growth inhibition was -3%.
As to `O=C1CC(=O)c2ccccc21`, the growth inhibition is -2%.
As for `Nc1ncnc2c1ncn2C1OC(CO)CC1O` (stereo not drawn), the growth inhibition was -20%.

The same assay, now with this note: S. cerevisiae rad52 mutant growth inhibition; at 3.7 µM; hits give high values.
`CS(=O)(=O)SCc1ccc([N+](=O)[O-])cc1`: the growth inhibition is 30%.
`Cc1csc(=S)n1OC(=O)NC1CCCCC1`: the growth inhibition was 63%.
On the same count and under the same terms, the figure for `CCOc1ccc(NC(=O)C2=C(C)NC(C)=C(C(=O)Nc3ccc(OCC)cc3)C2c2cccc([N+](=O)[O-])c2)cc1` is 0%; for `CC(C)(C)N=C(NO)c1ccccc1` it is 1%.
Regarding `CCCCC/C(=C(\C#N)C(=O)OCC)c1ccccc1`, the growth inhibition is -1%.
For `O=C(NCCCl)Sc1ccc(Cl)cc1`, the growth inhibition is 7%.
For `O=C1Nc2ccc(Br)cc2C1=Nc1ccc2c(c1)OCO2`, the growth inhibition was 8%.
Consider `CCC(C)OC(=O)Nc1ccc(C)c(NC(=O)OC(C)CC)c1` (stereo not drawn), for which the growth inhibition is -1%.
Still for that read-out and setting: the figure for `O=C(O)c1cc2ccc(Cl)cc2c(O)c1C1=CCCCC1` is 8%; for `CN(C)Cc1cc(N=Nc2ccc(Cl)cc2)ccc1OC(=O)c1ccccc1` it is 3%; for `CN1CCN(C(=O)/C=C/C(=O)c2ccccc2)CC1` it is 11%.
Still for that read-out and setting: the figure for `CCCC/C=C/C(C)(C(=O)OCC)C(=O)OCC` is -5%.
In the case of `Cc1nc(-c2cc3cc([N+](=O)[O-])ccc3oc2=O)cs1`, the growth inhibition was 39%.
For `Cc1nc2ccccc2nc1NNc1ccccc1`, the growth inhibition is -8%.
The same measure, in the same setting: the figure for `CN(C)[C@@H]1C(=O)C(C(N)=O)=C(O)[C@@]2(O)C(=O)C3=C(O)c4c(O)cccc4C[C@H]3C[C@@H]12` is -10%; for `COc1ccc(NC(=O)CC2SC(=Nc3ccccc3C)NC2=O)c([N+](=O)[O-])c1` (stereo not drawn) it is -2%.
On the same count and under the same terms, the figure for `COc1cc(O)c2c(c1O)C(=O)c1cc(C)ncc1C2=O` is 16%; for `CSc1nnc(SC)nn1` it is 7%; for `COc1cc(/C=C2\CCC/C(=C\c3ccc(O)c(OC)c3)C2=O)ccc1O` it is -6%.
With `CN(C)CCNC(=O)c1cccc2cc([N+](=O)[O-])ccc12`, the growth inhibition is 20%.
Consider `CCC(C)(C)c1ccc(Oc2cccc(C(=O)O)c2)cc1`, for which the growth inhibition was -1%.
Consider `CCCCCCSc1ncnc2[nH]ncc12`, for which the growth inhibition was -1%.
Consider `CC(=O)Nc1ccc(/C=C/[N+](=O)[O-])cc1`, for which the growth inhibition was 23%.
With `CCOC(=O)c1[nH]n(-c2ccccc2)c(=O)c1C=NC(=S)C(N)=S`, the growth inhibition was 21%.
For the molecule `CCCC(O)C1CC(C(C)C)CCC1C` (stereo not drawn), the growth inhibition is 1%.
With `O=[n+]1c2ccccc2n([O-])c2cc(Br)ccc21`, the growth inhibition was 98% (active).
On to `CN(C)CCNC(=O)c1cccc2c1Oc1c(cccc1[N+](=O)[O-])O2`, for which the growth inhibition was -21%.
The same measure, in the same setting: the figure for `Nc1ncc(-c2ccc(Br)cc2)s1` is 35%; for `Cc1cc2cc3cc(C)c(N)cc3nc2cc1N` it is -1%; for `CC12C(=O)OC(=O)C(c3ccccc31)c1ccccc12` it is -2%.
`c1ccc2c(OCC3CO3)cccc2c1` (stereo not drawn): the growth inhibition is 12%.
As to `CCOC(=N)c1ccc(O)c(OC)c1`, the growth inhibition was 0%.
Same read-out and setting: the figure for `Nc1cc(N)c(N=Nc2cccc3c(S(=O)(=O)O)cccc23)cc1N=Nc1cc([N+](=O)[O-])ccc1O` is 26%.
On the same count and under the same terms, the figure for `COC(=O)Oc1cc(Cl)c(Cl)cc1Cl` is 0%.
Regarding `O=C(O)C1CC(c2ccccc2)=NN1c1ccccc1` (stereo not drawn), the growth inhibition is -9%.
For the molecule `COc1cc([C@@H]2c3cc4c(cc3[C@@H](Nc3ccc(NC(=O)c5cc([N+](=O)[O-])cn5C)cc3)[C@H]3COC(=O)[C@H]23)OCO4)cc(OC)c1O`, the growth inhibition was 84% (active).
For `O=C(O)c1ccccc1/C=N/N=C1c2ccccc2-c2ccccc21`, the growth inhibition was -1%.
`O=C1CC(=O)c2ccccc21`: the growth inhibition was -1%.
On the same count and under the same terms, the figure for `Nc1ncnc2c1ncn2C1OC(CO)CC1O` (stereo not drawn) is -10%.

The values above are taken from PubChem BioAssay (NCI).
